# Screening results: PubChem BioAssay, Broad Institute
# Hits are enriched below; roughly 3% of the tested compounds scored in any of these assays.
# Wnt bcat act – Wnt/beta-catenin pathway activators, primary screen, cell-based, plate reader, single point; Wnt/beta-catenin reporter cell assay, activator; activation, % at 9.35 µM; actives 1.2% (n = 300,000); in the data active means activation above about 30%, passing the limit was not always enough; inconclusive means no clear call, values can overlap the other calls;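 further: 0% = neutral control wells and 100% = positive control wells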
# esBAF inh – Bmi1 luciferase reporter increase in mESCs, primary screen, esBAF inhibitor project, mouse ES cells, Bmi1 luciferase knock-in, single point; 24 h; 100% = twice the neutral-well signal; actives 2% (n = 350,000); reporter increase, % at 12.5 µM; in the data active means activation above about 40%; inconclusive means no clear call, values can overlap the other calls;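 further: 0% = median of the plate's neutral control wells and 100% = double that signal; a rise in the Bmi1 reporter signal indicates esBAF inhibition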
# MITF act – activators of MITF-driven TRPM1 promoter reporter, primary screen, cell-based, SK-MEL-5, luciferase, single point; SK-MEL-5 TRPM1-promoter luciferase, 24 h; % of positive control, neutral wells = 0; activation, % at 12.5 µM; actives 0.75% (n = 300,000); AID 588334, 2011;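 active means mean activation of at least 80% with every replicate also reaching 80%; inconclusive means mean reaches 80% but some replicate falls short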;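 further: 0% = neutral control wells and 100% = parthenolide positive control wells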
# C2C12 statin – suppressors of statin myotoxicity in C2C12 myotubes, primary screen, cell-based, single point, plate reader; AID 602340, 2012; C2C12 myotubes + simvastatin, ATP luminescence, 48 h; scaled: DMSO 0, geranylgeraniol control 100; actives 0.78% (n = 330,000); rescue of ATP level, % at 7.49 µM;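 active means mean ATP rescue above about 67%, or every replicate alone reaching that limit, limit read from the data, passing the limit was not always enough; inconclusive means no clear call, values can overlap the other calls; inactive means mean under the limit and some replicate under it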;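 further: myotubes were challenged with 10 µM simvastatin during compound exposure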
# * hit, by the source's call; u = inconclusive; x = not tested or not shown.
SMILES,Wnt bcat act,esBAF inh,MITF act,C2C12 statin
C[C@@H]1CN([C@@H](C)CO)C(=O)c2cc(NS(=O)(=O)c3ccc(Cl)cc3)ccc2O[C@@H]1CN(C)C(=O)NC1CCCCC1,x,3.6,x,22.0
O=C(COc1ccccc1[N+](=O)[O-])Nc1ccc2c(c1)OCO2,15.9,57.9*,60.6,6.1
Cc1sc2ncnc(Nc3ccc(O)cc3)c2c1C,37.9*,3.1,3.6,-10.9
COc1ccc(OCc2cc(C(=O)N3CCCCCC3)no2)c(Cl)c1,17.4,x,u,x
COc1ccc(S(=O)(=O)Nc2ccc3c(c2)C(=O)N([C@@H](C)CO)C[C@@H](C)[C@@H](CN(C)C(=O)Nc2ccccc2)OCCCC[C@H](C)O3)cc1,x,-6.9,x,x
CCOc1ncccc1C(=O)Nc1cc2c(cc1Br)OCCO2,8.0,55.3*,30.7,-14.1
Cn1c(SCc2c(Cl)cccc2Cl)nnc1-c1cccs1,x,47.9*,36.3,-16.7
C[C@@H]1CN([C@H](C)CO)C(=O)CCCn2cc(nn2)CO[C@@H]1CN(C)C,x,0.0,x,-3.4
Cc1ccc(Nc2nc(CSc3nnnn3C)cs2)cc1,29.6,61.3*,74.9,-18.7
Cc1cc(C)nc(Sc2nc(Cl)nc(N(c3ccccc3)c3ccccc3)n2)n1,-6.4,2.2,-10.0,101.6*
CC(=O)c1c(C)[nH]c(C(=O)Nc2cccc(C)n2)c1C,39.0*,-6.4,60.4,-1.1
O=S(=O)(N[C@H]1CC[C@H](CCn2cc(-c3cccc(F)c3)nn2)O[C@@H]1CO)c1ccc(F)cc1,x,8.1,x,6.1
COc1ccc(S(=O)(=O)N2CCN(C)CC2)cc1NC(=O)c1ccccc1F,-2.5,3.4,x,-14.1
Cc1ccc(N(C)/N=C/c2ccc(Cl)cc2Cl)nn1,1.9,42.3*,98.8*,-3.3
CC(C)(C)C(=O)O/N=C(\N)c1ccc(-c2csnn2)cc1,53.2*,84.2*,106.4*,-6.7
CCNC(=O)C[C@@H]1CC[C@@H]2[C@@H](COc3ccc(NC(=O)C4CCCCC4)cc3C(=O)N2C)O1,x,-1.7,x,-13.0
CCOC(=O)c1cnc(-c2ccccc2)nc1N,-0.6,24.0,40.4,-17.9
CN1C(=O)c2cc(NS(=O)(=O)c3ccc(F)cc3)ccc2OC[C@H]2O[C@@H](CC(=O)O)CC[C@@H]21,x,-7.7,x,10.1
CCCNC(=O)[C@H]1[C@H](CO)[C@H]2Cn3c(ccc(-c4ccccc4F)c3=O)[C@H]2N1CCC,x,-4.1,x,-16.1
O=C(COC(=O)C1=COCCO1)Nc1cc(Cl)c(Cl)cc1Cl,45.4*,-4.3,6.8,2.1
CC(=O)Nc1ccc2c(c1)ncn2-c1ccc(C)cc1,42.5*,x,39.0,x
S=c1nc(NCCc2ccccc2Cl)c2ccccc2[nH]1,26.0,41.4*,72.0,-14.2
CCOC(=O)CN1C(=O)S/C(=C/c2cc(C)n(C)c2C)C1=O,40.5*,47.2*,87.8*,11.3
C[C@@H]1CCCCO[C@H](CN(C)C(=O)c2ccncc2)[C@@H](C)CN([C@@H](C)CO)C(=O)c2cc(NC(=O)c3ccccc3)ccc2O1,x,-0.3,x,x
O=C(N=C1N=C2C=CC=CN2Cc2ccccc21)c1ccc(S(=O)(=O)N2CCCC2)cc1,44.0*,49.7*,102.6*,-5.1
SMILES,Wnt bcat act,esBAF inh,MITF act,C2C12 statin
COc1cc(C(=O)Nc2ccc(N(C)C)cc2)cc(OC)c1OC,x,70.5*,51.1,14.7
CC(=O)N(C)C[C@H]1Oc2cc(C#CC(C)C)ccc2S(=O)(=O)N([C@H](C)CO)C[C@@H]1C,x,0.5,x,9.7
O=C(Nc1cccc(Cl)c1Cl)c1csc([C@H]2C[C@H](O)[C@@H](CO)O2)n1,42.1*,77.2*,x,-5.1
CCc1ccc2c(COC(=O)c3n[nH]c4ccccc34)cc(=O)oc2c1,x,77.3*,x,0.7
CN1c2ccc(-c3ccccc3)cc2[C@H]2[C@H](CCN2C(=O)Cc2ccccn2)[C@@H]1CO,x,15.8,x,39.4
CO[C@@H]1CN(C)C(=O)c2ccc(NC(=O)NC(C)C)cc2OC[C@H](C)N(Cc2ccccn2)C[C@@H]1C,x,-1.5,x,13.2
Oc1ccc(-c2csc(Nc3ccccn3)n2)cc1O,7.6,0.6,x,-39.2
Cc1ccc(S(=O)(=O)Nc2cccc(-c3ccc(N4CCCCCC4)nn3)c2)cc1,19.9,66.7*,u,2.4
Cc1ccc(C2=NN(S(C)(=O)=O)C(c3ccc4c(c3)OCO4)C2)cc1 (stereo unspecified),50.3*,x,38.1,x
COc1ccccc1NC(=O)N[C@@H]1CC[C@@H](CCn2cc(-c3ccccc3)nn2)O[C@H]1CO,x,23.6,x,1.6
CCc1nnc(NC(=O)CSc2nc3c(cc2C#N)CCC3)s1,69.9*,-8.4,45.4,-8.1
Cc1ccc(OCC(=O)Nc2ccccc2C(N)=O)cc1,56.7*,u,61.3,-1.9
O=C(CCCCCNc1nc(=S)[nH]c2ccccc12)NCc1ccccc1Cl,7.4,x,x,x
CCOC(=O)c1sc(N/N=C/c2ccccc2)nc1C,x,x,50.6,x
O=C(NCc1ccccc1Cl)c1csc([C@H]2C[C@H](O)[C@@H](CO)O2)n1,2.6,-5.5,x,24.1
NC(CC(=O)O)c1cccc(OCc2ccccc2)c1 (stereo unspecified),x,4.5,-5.8,66.1*
Cc1ccc(C(=O)Nc2cccc(-c3ccc(N4CCOCC4)nn3)c2)cc1,36.0*,51.8*,75.1,-25.1
Cc1ccc(S(=O)(=O)N(C)C[C@@H]2Oc3c(NC(=O)C4CCCCC4)cccc3C(=O)N([C@H](C)CO)C[C@@H]2C)cc1,x,1.9,x,-17.2
Cc1cc(C(=O)Nc2nc3ccc(S(C)(=O)=O)cc3s2)c(C)o1,13.1,53.1*,58.4,-45.2
c1ccc(OCc2nc(-c3cccs3)no2)cc1,x,58.4*,107.7*,-19.4
COc1ccc(-c2csc(N3CCOCC3)n2)cc1OC,16.6,58.4*,71.3,-1.3
COc1ccc(-n2nc(C(=O)NCC(=O)N3CCC(C)CC3)c3ccccc3c2=O)cc1Cl,8.1,47.3*,78.8,-9.8
CN(C)C(=O)[C@@H]1[C@@H](CO)[C@@H]2Cn3c(ccc(-c4cncnc4)c3=O)[C@H]1N2C(=O)NC1CCCC1,x,-0.8,x,17.3
O=C(CCN1C(=O)C2CCCCC2C1=O)Nc1nc2ccc(F)cc2s1 (stereo unspecified),u,-31.9,37.1,-1.5
O=C(c1c(F)cccc1F)N1CCCC(c2nc(-c3cccs3)no2)C1 (stereo unspecified),13.1,80.8*,47.8,2.6
Brc1cccc2sc(N3CCN(c4ccccc4)CC3)nc12,3.2,x,1.8,x
C=CCSc1n[nH]c(-c2cccs2)n1,4.7,17.9,25.8,1.6
CCCOc1ccc(-c2c(=O)n(OCC(=O)OCC)c3ccccc3[n+]2[O-])cc1,-0.1,69.5*,x,-5.4
